# Experimental data published in PubChem BioAssay (NCI).
# The panel holds about 79,000 compounds, 15% with a hit somewhere; the sample as a whole holds those more often. The source made the active and inactive calls. Rule as the data show it: active = growth inhibition above about 70%; inactive = the rest. Where a SMILES comes first, the peptide text is derived from it. [ ]: non-standard residue; d: D form. The star is where a group is joined. ξ: configuration not given here. Cbz = O=C(OCc1ccccc1)*; ξP = O=C(O)C1CCCN1
# Columns and labels:
# [1] = NCI Yeast Anticancer Drug Screen. Data for the rad50 strain (AID 155);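 also: 0% = growth of vehicle-only cultures of the same strain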; details: S. cerevisiae rad50 strain growth inhibition; at 50.0 µM; hits give high values
# Procedure, shortened: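 A DNA repair-deficient yeast mutant serves as the test organism; compound-induced growth inhibition is calculated against vehicle-treated cells.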
# [2] = NCI Yeast Anticancer Drug Screen. Data for the mec2-1 strain (AID 157); details: S. cerevisiae mec2-1 strain, at 50.0 µM, hits give high values
# Procedure, shortened: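 Test agents were screened against the mec2-1 yeast strain, with defined DNA repair or cell cycle alteration. Growth was scored as inhibition against vehicle-only controls.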
# [3] = NCI Yeast Anticancer Drug Screen. Data for the sgs1 mgt1 strain (AID 161);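 also: 0% = growth of cultures given vehicle only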; details: S. cerevisiae sgs1 mgt1 strain, at 50.0 µM, hits give high values
# Procedure, shortened: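 Mutant yeast exposed to compound; growth scored against vehicle-only wells.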
# [4] = NCI Yeast Anticancer Drug Screen. Data for the cln2 rad14 strain (AID 165);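 also: 0% = growth equal to vehicle treated cultures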; details: S. cerevisiae cln2 rad14 strain, at 50.0 µM, hits give high values
# Procedure, shortened: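 Growth of compound-exposed yeast (cln2 rad14 genotype) measured and expressed as inhibition relative to vehicle.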
# [5] = NCI Yeast Anticancer Drug Screen. Data for the bub3 strain (AID 167); details: S. cerevisiae bub3 mutant strain, at 50.0 µM, hits give high values
# Procedure, shortened: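 Inhibition values come from growth of compound-treated mutant yeast normalised to vehicle-treated controls.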
# [6] = NCI Yeast Anticancer Drug Screen. Data for the mlh1 rad18 strain (AID 175); details: S. cerevisiae mlh1 rad18 strain growth inhibition; at 50.0 µM; hits give high values
# Procedure, shortened: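 In this whole-cell yeast screen, a strain with altered DNA damage repair is challenged with compound, and its growth is measured against matched vehicle-treated controls.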
Structure (SMILES),growth inhibition [1],growth inhibition [2],growth inhibition [3],growth inhibition [4],growth inhibition [5],growth inhibition [6]
C=C(CN(C)C)C(=O)c1ccccc1OC,35.7% (inactive),30.1% (inactive),44.8% (inactive),-25.9% (inactive),35.3% (inactive),18.8% (inactive)
COC(=O)CCC(=O)Nc1cc(Cl)ccc1Cl,-2.35% (inactive),-16.1% (inactive),-0.35% (inactive),6.45% (inactive),-4.15% (inactive),6.3% (inactive)
Cc1c(N)cc2c(c1N)C(C)(C)CC2(C)C,1.35% (inactive),-2.2% (inactive),-0.4% (inactive),-6.35% (inactive),11.1% (inactive),-4.6% (inactive)
CCOC(=O)C(=O)Nc1nc2ccc(OC)cc2s1,-39.8% (inactive),-7.3% (inactive),-10.8% (inactive),6.75% (inactive),0.15% (inactive),9.25% (inactive)
O=C(c1ccccc1)c1ccc2c(c1)-c1ccccc1-2,7.3% (inactive),-7% (inactive),15.1% (inactive),-21.1% (inactive),12.8% (inactive),12.8% (inactive)
CC(C)(OC(=O)Nc1ccccc1)c1ccc([N+](=O)[O-])cc1,-5% (inactive),9.1% (inactive),13.2% (inactive),-25.5% (inactive),-22.7% (inactive),-4.45% (inactive)
CC1(C)CC(c2c[nH]c3ccccc23)=CC2=Nc3ccccc3C21O (configuration not stated),-41.9% (inactive),6.7% (inactive),3.8% (inactive),15% (inactive),2.65% (inactive),16.7% (inactive)
CC(=O)N(c1ccccc1)c1ccccc1,12.8% (inactive),13.2% (inactive),2.6% (inactive),6.05% (inactive),-0.2% (inactive),4.1% (inactive)
C=CCOc1ccc(C2C(C(=O)OC)C(=O)CC(O)(c3ccccc3)C2C(=O)OC)cc1OC (configuration not stated),-63.2% (inactive),-24.6% (inactive),-14.9% (inactive),-13.2% (inactive),-0.9% (inactive),-19.7% (inactive)
Cc1ccc(S(=O)(=O)C(=S)N(C)N(C)C)cc1,18.2% (inactive),25.4% (inactive),36.4% (inactive),-12.9% (inactive),25.4% (inactive),88% (active)
CN1CCn2c(Br)ccc2C1=O,13.6% (inactive),-11.6% (inactive),-1.55% (inactive),8.45% (inactive),2.65% (inactive),-3.3% (inactive)
CCOC1=CC(=O)C(=O)c2ccccc21,-1.05% (inactive),-10.2% (inactive),-5.8% (inactive),-17.7% (inactive),-0.55% (inactive),10.3% (inactive)
COC(=O)/C(=N/Nc1cccc(Cl)c1)C(C(=O)C(=O)Nc1cccc(Cl)c1C)c1nc2ccccc2nc1C (configuration not stated),44.8% (inactive),17.9% (inactive),42% (inactive),39.3% (inactive),11.8% (inactive),14.3% (inactive)
Cc1ncc([N+](=O)[O-])n1Cc1nncs1,-9.35% (inactive),-11.4% (inactive),-7.95% (inactive),-31.9% (inactive),-19.3% (inactive),-14.2% (inactive)
NC(=O)N/N=C/C(Cc1ccccc1)=N/OCc1ccccc1,-6.9% (inactive),-1.8% (inactive),-0.45% (inactive),-17.6% (inactive),16.4% (inactive),-1.75% (inactive)
COc1cc(C2(C)OC(=O)c3ccccc32)c(OC)c2ccccc12 (configuration not stated),27.9% (inactive),2.3% (inactive),30.4% (inactive),31.3% (inactive),30.9% (inactive),14.2% (inactive)
Cc1ccc2nc(N(C)C)nc-2c2[nH]c(=O)[nH]c12,-28.9% (inactive),-31.6% (inactive),-12.2% (inactive),3.9% (inactive),-28.9% (inactive),-19.3% (inactive)
CC(NC(=O)C(N)CC(=O)O)NC(=O)C1CCC1 (configuration not stated),-39.9% (inactive),-48.1% (inactive),-19.2% (inactive),24.6% (inactive),8.6% (inactive),-35.8% (inactive)
CCOC(=O)/C=C(/OCC)c1cccc(Cl)c1,9.4% (inactive),-5.95% (inactive),13.8% (inactive),16.3% (inactive),39.4% (inactive),-1.85% (inactive)
[N-]=[N+]=Nc1cc(-c2ccccc2)nc2cc3c(cc12)OCO3,-2.9% (inactive),-7.95% (inactive),-19.8% (inactive),-16.4% (inactive),-34.2% (inactive),-7.2% (inactive)
NC(=O)C(Br)Cc1cccc(Cl)c1 (configuration not stated),29.6% (inactive),11.2% (inactive),13.4% (inactive),2.05% (inactive),17.9% (inactive),14.4% (inactive)

Structure (SMILES),growth inhibition [1],growth inhibition [2],growth inhibition [3],growth inhibition [4],growth inhibition [5],growth inhibition [6]
CC(=O)Nc1ccccc1Sc1ccccc1,-6.5% (inactive),-17.1% (inactive),4.35% (inactive),15.1% (inactive),4.6% (inactive),-20.9% (inactive)
CC(=O)CC(=O)C1CCC(C(=O)CC(C)=O)CC1 (configuration not stated),-3.7% (inactive),6.2% (inactive),0.65% (inactive),-28.1% (inactive),-0.7% (inactive),-13.2% (inactive)
CN(C)C(=S)Oc1cc(Cl)c(Cl)cc1Cl,86.1% (active),95.6% (active),91.3% (active),81.8% (active),91.3% (active),96% (active)
COc1nc2ccccc2nc1OC,-14.1% (inactive),-8.75% (inactive),-5.5% (inactive),-14.8% (inactive),4.45% (inactive),4% (inactive)
Cc1ccccc1C(c1ccccc1)C(CO)CO (configuration not stated),-1% (inactive),0.15% (inactive),2.9% (inactive),-64.3% (inactive),-5.4% (inactive),-17.4% (inactive)
O=C(Nc1ccc([N+](=O)[O-])cc1Cl)OCCc1ccccn1,3.25% (inactive),26.9% (inactive),23.6% (inactive),-10.6% (inactive),52% (inactive),20.5% (inactive)
CC(=O)C(=C(c1ccccc1)c1ccccc1)c1ccccc1,-51.4% (inactive),-7.8% (inactive),-32.9% (inactive),-1.4% (inactive),-46.6% (inactive),7.6% (inactive)
CC(C)(C)c1cc(C(C)(C)C)c(P(C(O[Si](C)(C)C)=C(c2ccccc2)c2ccccc2)C(O[Si](C)(C)C)=C(c2ccccc2)c2ccccc2)c(C(C)(C)C)c1,-14.7% (inactive),-8.45% (inactive),-3.7% (inactive),5.2% (inactive),-5% (inactive),15.2% (inactive)
CC(C)=C/C(C)=N/Nc1ccc([N+](=O)[O-])cc1[N+](=O)[O-],5.9% (inactive),5.6% (inactive),13.5% (inactive),2.05% (inactive),12.8% (inactive),-0.2% (inactive)
O=C1c2ccccc2C(=O)N1CC#CCN1C(=O)c2ccccc2C1=O,-6.95% (inactive),-31.8% (inactive),19.6% (inactive),-5.05% (inactive),-2.65% (inactive),-5.75% (inactive)
CC1(C)N=C(N)NC(Nc2ccc(Cl)cc2)=N1,9.6% (inactive),9.05% (inactive),10.8% (inactive),-20.8% (inactive),14.6% (inactive),33.6% (inactive)
Nc1cccc(CC(=O)c2ccccc2)n1,-4.3% (inactive),-11% (inactive),-7.9% (inactive),-8.55% (inactive),-3.05% (inactive),-13.1% (inactive)
O=C(CNC(=O)OCc1ccccc1)NCC(=O)N1CCCC1C(=O)O (stereo not drawn) (Cbz-Gly-Gly-[ξP]-OH),-1.6% (inactive),1.15% (inactive),-4.45% (inactive),0.25% (inactive),-3.65% (inactive),-23.6% (inactive)
COc1ccc2[nH]cc(C=O)c2c1,13.3% (inactive),-2.95% (inactive),-1.65% (inactive),7.25% (inactive),-2.1% (inactive),3.5% (inactive)
COC(=O)C12OCC34C(CC5C(C)CC(=O)C(O)C5(C)C3C(O)C1O)OC(=O)C(OC(C)=O)C24 (configuration not stated),31.2% (inactive),44.4% (inactive),11.6% (inactive),36% (inactive),24.2% (inactive),31.6% (inactive)
O=c1[nH]c2cc([N+](=O)[O-])ccc2nc1/C(=N\Nc1ccccc1)C(O)c1ccc2c(c1)OCO2 (configuration not stated),26.5% (inactive),5.4% (inactive),21.6% (inactive),29.4% (inactive),10.2% (inactive),41.1% (inactive)
COC(=O)[C@H](Cc1ccccc1)NP(=O)(OCCC#N)OCC1OC(n2cc(C)c(=O)[nH]c2=O)CC1N=[N+]=[N-] (some centres not stated),0.95% (inactive),-13.1% (inactive),-19.3% (inactive),-20% (inactive),-19.9% (inactive),-35.8% (inactive)
O=C1CCC(c2ccccc2)C(O)(C(=O)O)C1 (configuration not stated),6.45% (inactive),-8.1% (inactive),-13.9% (inactive),-5.1% (inactive),-14.3% (inactive),-24.9% (inactive)
OCC=C1CCCCCC1,4.9% (inactive),6.8% (inactive),1.5% (inactive),-4.25% (inactive),12.3% (inactive),2.95% (inactive)
Cc1ccc(N2N=S=CC2=O)cc1,40.7% (inactive),11.3% (inactive),37.5% (inactive),13.4% (inactive),20.3% (inactive),34% (inactive)
CCCCCCCCNc1ncnc2[nH]ncc12,7.15% (inactive),11.3% (inactive),22.1% (inactive),6.5% (inactive),47.2% (inactive),13.9% (inactive)
